DT40 TDP1 no CPT: qHTS for Inhibitors of human tyrosyl-DNA phosphodiesterase 1 (TDP1): qHTS in cells in absence of CPT; DT40 Tdp1-/- hTDP1 cells, no CPT, ATP luminescence, 48 h; Potency, µM (highest dose often 46.2 µM), inactives show top-dose activity change, negative = growth inhibition, most hits filed as inhibitors; 420,000 tested, 15% active; AID 686978, 2013; note: nearly all actives have a fitted effect of over 55% in size
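Growth of hTDP1-complemented DT40 Tdp1-knockout cells is measured by ATP luminescence after at least 48 hr compound exposure at 37 °C, with DMSO substituting for the 20 nM CPT used in the parallel screen.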
HT1080 IDH1KD tx: kills HT-1080 cells with IDH1 knockdown; Potency, µM (titrated, usually from 46.1 µM), for the others: top-dose activity, negative = toxicity, hits mostly cytotoxic; HT-1080 IDH1 knockdown viability, ATP luminescence, 48 h; 360,000 tested, 2% active;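 note: 0% = DMSO wells and -100% = cell-free medium wells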
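Luminescent ATP read-out (CellTiter-Glo, 10 min at room temperature) after 48 h compound exposure at 37 °C gave viability of IDH1-knockdown HT-1080 cells. Activity was normalised to DMSO and cell-free wells, then fitted as concentration-response curves.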
KB-3-1 tox: kills parental KB-3-1 adenocarcinoma cells | AID 1347075 | KB-3-1 viability, CellTiter-Glo ATP luminescence, 72 h | Potency, µM (top dose mostly 46.1 µM), hits mostly cytotoxic | 400,000 tested, 1.4% active; note: nearly all actives have a fitted effect of over 60% in size
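KB-3-1 cells, DMEM (no phenol red) + 10% FBS; compound by pin transfer, 72 h, 37 °C. Readout: CellTiter-Glo luminescence after 10 min. Data normalized, curve-fitted.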
DT40 TDP1 CPT: growth inhibition of DT40 Tdp1-/-;hTDP1 cells with camptothecin (screen for TDP1 inhibitors). chicken DT40 Tdp1-/-;hTDP1 cells + 20 nM CPT, ATP luminescence, 48 h. Potency, µM (series often up to 46.2 µM), inactives show top-dose activity change, negative = growth inhibition, most hits filed as inhibitors. 420,000 tested, 12% active. AID 686979; note: nearly all actives have a fitted effect of over 55% in size
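Cell growth measured by CellTiter-Glo luminescence after a minimum 48 h, 37 C compound exposure with 20 nM CPT in Tdp1-knockout DT40 cells stably expressing hTDP1, seeded 400/well; qHTS titration format.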
KB-V1 cytotox: kills drug-selected multidrug resistant KB-V1 cells; KB-V1 MDR cells viability, CellTiter-Glo, 72 h; Potency, µM (doses to about 46.1 µM), hits mostly cytotoxic; 400,000 tested, 3.4% active; AID 1347076; note: nearly all actives have a fitted effect of over 60% in size
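Cytotoxicity via CellTiter-Glo luminescence after 72 h compound exposure at 37 degrees C. Cells: drug-selected KB-V1 line, DMEM phenol-red free plus 10% FBS. Compounds tested at multiple concentrations; normalized data fitted to concentration-effect curves.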
HT1080-NT tox: kills 2HG-producing HT-1080-NT fibrosarcoma cells. HT-1080-NT fibrosarcoma viability, CellTiter-Glo ATP luminescence, 48 h. Potency, µM (highest dose often 46.1 µM), inactives show at the highest dose activity, negative = less viability, usual class: cytotoxic. 360,000 tested, 1.6% active. AID 686970;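 note: NT is the 2HG producing partner of a matched IDH1 knockdown line; 0% = DMSO-treated cells and -100% = media-only wells without cells; nearly all actives have a fitted effect of over 55% in size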
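Viability of the 2HG-overproducing fibrosarcoma line after 48 hours of compound exposure at 37 degrees C was determined by luminescence with CellTiter-Glo, and concentration-effect curves were then fitted and categorized.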
Numbers without * were called inactive; i = inactive; ? = inconclusive; . = no result shown; ! = not active in a repeat; [ ] = remark or other dose. An excerpt weighted towards active compounds, which were near 19% of everything screened. Calls come from the whole dose curve; as a rule, active = well fitted curve in the direction sought with a large enough effect; inconclusive = small, poorly fitted or top-dose-only effect, or another doubt; inactive = no such curve, though single readings can be large; an effect the other way counts as inactive or inconclusive. Unless noted, % is set by controls: 0 for no effect and ±100 for the full control effect; potency is the fitted concentration of half-maximal effect.

SMILES | DT40 TDP1 no CPT | HT1080 IDH1KD tx | KB-3-1 tox | DT40 TDP1 CPT | KB-V1 cytotox | HT1080-NT tox
CCOc1cc(N2CCOCC2)c(OCC)cc1NC(C)C(=O)N1CCC(C)CC1 (stereo not drawn) | 26µM* | 2% | i | ? | i | 1%
Cc1ccccc1N(C(=O)Cc1c[nH]c2ccccc12)C(C(=O)NC1CCCCC1)c1ccco1 (stereo not drawn) | 9.2µM* | ? | i | 21µM* | ? | ?
O=C1C[C@@H]2C(=O)N(c3ccccc3)C(=O)[C@@H]2[C@@H]2CN(S(=O)(=O)c3ccccc3)[C@@H](c3ccccc3)[C@H]12 | -9% | 8% | i | -15% | i | 4%
O=C(NC1CCN(C(=O)N2c3ccccc3Sc3ccccc32)CC1)c1ccccc1Cl | 23µM* | ? | i | ? | ? | ?
O=[N+]([O-])c1cc(C(F)(F)F)ccc1NCCNC(=S)Nc1ccc(Cl)cc1 | 18µM* | ? | i | 29µM* | ? | 18µM*
CCCN1CCN(C(=O)Cn2c(-c3cccs3)cc3ccccc32)CC1 | ? | . | i | ? | i | .
CN(CC(=O)Nc1ccc(Cl)c(C(F)(F)F)c1)C(=O)c1cccnc1Sc1ccccc1 | ? | -10% | i | ? | i | -2%
CCCC(=O)N1CCN(c2nc3ccccc3s2)CC1 | -30% | -4% | ? | ? | i | -21%
C/C(=N\NC(=O)c1ccccc1)c1ccccc1Br | 0.65µM* | ? | i | 0.82µM* | i | ?
Cc1nn(-c2cc(C)c3ccccc3n2)c2c1C1C(C2)C1(C)C (stereo not drawn) | ? | -11% | i | 18µM* | i | 3%
Cc1cc(C)n(-c2ccc(C(=O)Nc3cccc(S(=O)(=O)N4CCCC4)c3)cc2)n1 | 9.2µM* | -12% | i | 18µM* | i | -4%
CCCCc1ccc(NC(=O)c2cc3c(=O)n4ccccc4nc3s2)cc1 | -14% | . | i | -19% | i | .
COc1ccc(Cl)c(-c2cc(C(=O)NCc3ccc(C(F)(F)F)cc3)[nH]n2)c1 | ? | -12% | i | 16µM* | ? | -18%
CCCCN(Cc1ccccc1)C(=O)c1oc(=O)c2ccccc2c1-c1ccc(C)cc1 | ? | . | ? | 21µM* | i | .
CCN(CC)S(=O)(=O)c1ccc(N2CCOCC2)c(NC(=O)c2ccc3ccccc3c2)c1 | 21µM* | -3% | i | ? | i | 4%
Cc1cn([C@H]2C[C@H](O)[C@@H](/C=C/C(=O)NCCc3ccc(S(N)(=O)=O)cc3)O2)c(=O)[nH]c1=O | 13% | 18% | i | 4% | i | 16%
COc1ccc(CCNc2nc3c(c(=O)n(C)c(=O)n3C)n2Cc2ccccc2Cl)cc1OC | 7.3µM* | . | i | 13µM* | ? | .
COCCn1c(-c2ccc(SC)cc2)nc2c1c(=O)[nH]c(=O)n2CC(C)C | -26% | -12% | i | -14% | ? | 1%
CCCCNC(=O)C[C@@H]1C[C@@]2(C(=O)OCC)CCCC=C2N(Cc2ccccc2)C1=O | ? | 8% | i | ? | ? | 8%
CC1CCN(S(=O)(=O)c2ccc3c(c2)N(C)C(=O)CC(=O)N3C)CC1 | ? | -1% | i | ? | i | -10%
Cc1ccccc1C(=O)Nc1sc(C)c(C)c1C(=O)c1ccccc1 | ? | 5% | i | ? | 7.3µM* | 13%
Cc1cn2nc(N)c3ccccc3c2n1 | 18% | -7% | i | 1% | i | -12%
COc1ccc(S(=O)(=O)CCC(=O)N2CCN(c3ccccc3F)CC2)cc1 | ? | 0% | i | -7% | i | 2%
Cc1ccc(CSc2nc(=O)c3c(C)cc(C)nc3n2C2CC2)cc1 | 21µM* | . | i | 21µM* | i | .
CCOC(=O)COc1nc(OC)nc(N2CCOCC2)n1 | 8% | 5% | i | 4% | i | 7%
SMILES | DT40 TDP1 no CPT | HT1080 IDH1KD tx | KB-3-1 tox | DT40 TDP1 CPT | KB-V1 cytotox | HT1080-NT tox
CCCNC(=S)NC1CC2CCCC(C1)N2Cc1ccc(F)cc1 (stereo not drawn) | 18µM* | -3% | i | ? | i | 5%
CC(=O)c1cccc(NC(=O)c2ccc(N(C)S(=O)(=O)c3ccc(C)cc3)cc2)c1 | ? | -5% | i | ? | i | -6%
O=C(c1ccoc1)N1CCN(c2cc(-c3cccc(F)c3)nc3cc(-c4cccc(Cl)c4)nn23)CC1 | 4.6µM* | -2% | i | 7.3µM* | i | -5%
CCCCC(C)Sc1nc2c([nH]1)c(=S)n(C)c(=O)n2C (stereo not drawn) | 5.2µM* | ? | ? | 3.7µM* | 4.1µM* | 8%
COc1ccc(C)cc1N(CC(=O)N/N=C/c1ccccc1C(=O)O)S(=O)(=O)c1ccccc1 | -7% | 3% | i | -17% | i | 0%
Cc1ccc(Cn2c(NCCc3ccccc3)nc3c2c(=O)n(C)c(=O)n3C)cc1 | 8.2µM* | 12% | ? | 6.5µM* | ? | -5%
COc1cccc(/C=C/c2nc(C#N)c(N3CCCCCC3)o2)c1 | 18µM* | . | i | ? | i | .
C[C@H]1CN([C@@H](C)CO)C(=O)c2cccc(NC(=O)Nc3ccc(C(F)(F)F)cc3)c2O[C@@H]1CN(C)C(=O)Nc1ccc(F)cc1 | 5.8µM* | ? | ? | 5.2µM* | i | ?
CC1CCCN(C(=O)c2sc3cc([N+](=O)[O-])ccc3c2Cl)C1 (stereo not drawn) | 16µM* | -18% | i | 26µM* | i | -17%
O=[N+]([O-])c1cc(C(F)(F)F)ccc1NCCc1c[nH]c2ccccc12 | ? | 7% | i | -26% | ? | -3%
CCC(C(=O)c1ccc2ncccc2c1)c1ccccc1 (stereo not drawn) | 16µM* | 3% | i | 15µM* | ? | 12%
CSc1ccc(OC2(C)CCN(Cc3ccccc3)C2)cc1 (stereo not drawn) | ? | -15% | i | ? | i | ?
CCN(c1ccc(NC(=O)COC(=O)C2CCN(c3ccc(C(F)(F)F)cn3)CC2)cc1)C(C)C | ? | 3% | i | ? | i | 11%
CCS(=O)(=O)Nc1ccc(C2=NN(C(=O)c3ccco3)C(c3ccc(C)cc3)C2)cc1 (stereo not drawn) | 20µM* | ? | i | ? | i | ?
CCOC(=O)CSc1nc2ccccc2n1C(=O)OCC | -2% | 3% | i | 12% | ? | 3%
CC1CC(=O)N(c2ccc(NCCc3ccccc3)c([N+](=O)[O-])c2)C1=O (stereo not drawn) | -5% | -2% | i | 4% | i | 5%
CCc1cc2c(=O)n(Cc3ccco3)c(SCC(=O)NC3CCS(=O)(=O)C3)nc2s1 (stereo not drawn) | -27% | 1% | i | ? | i | 19%
